TEAD-YAP inh = TEAD-YAP interaction inhibition; HEK-TIYL cells, TEAD-Gal4/YAP UAS-luciferase luminescence; inhibition, % at 9.12 µM; 640,000 tested, 1.4% active; in the data active = inhibition above about 32%;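 also: 0% = median of test compound wells and 100% = reference inhibitor wells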
GPR151 activ = activators of human GPR151; AID 1508602; Q8TDV0; 650,000 tested, 1% active; PathHunter beta-arrestin GPR151 cells, luminescence; activation, % at 11.2 µM; in the data active = activation above about 4.9%;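 also: 0% = median of compound wells and 100% = cells with positive control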
FBW7 act = activators of human E3 ligase FBW7. Q969H0. AlphaScreen FBW7–phospho-cyclin E peptide binding, activator screen. normalized activity (activation), % at 26.1 µM. 650,000 tested, 0.13% active. AID 1259310; in the data active = normalized activity above about 1.9%;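 also: purified mutant Fbw7 with reduced substrate affinity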
Target sequence (Q969H0 whole entry, looked up): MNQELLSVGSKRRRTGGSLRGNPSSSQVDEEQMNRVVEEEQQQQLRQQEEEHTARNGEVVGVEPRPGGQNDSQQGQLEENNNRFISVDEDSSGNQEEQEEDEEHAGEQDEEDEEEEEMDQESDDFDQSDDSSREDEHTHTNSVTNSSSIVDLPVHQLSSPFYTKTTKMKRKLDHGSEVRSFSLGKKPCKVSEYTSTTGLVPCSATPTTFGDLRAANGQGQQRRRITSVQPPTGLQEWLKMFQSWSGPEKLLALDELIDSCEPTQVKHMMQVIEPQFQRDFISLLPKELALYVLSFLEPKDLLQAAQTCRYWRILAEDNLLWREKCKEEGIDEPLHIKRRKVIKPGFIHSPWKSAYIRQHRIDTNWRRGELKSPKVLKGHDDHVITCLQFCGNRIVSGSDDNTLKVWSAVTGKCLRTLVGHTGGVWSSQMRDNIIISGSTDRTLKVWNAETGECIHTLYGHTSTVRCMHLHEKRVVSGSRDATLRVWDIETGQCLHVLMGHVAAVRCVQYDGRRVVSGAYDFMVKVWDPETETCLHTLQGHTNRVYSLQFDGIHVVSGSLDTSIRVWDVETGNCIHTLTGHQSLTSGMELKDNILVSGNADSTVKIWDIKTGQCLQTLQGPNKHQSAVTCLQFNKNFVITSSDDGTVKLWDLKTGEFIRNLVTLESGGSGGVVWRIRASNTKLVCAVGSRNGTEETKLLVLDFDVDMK
MITF primary = inhibitors of human MITF; O75030; AlphaScreen MITF homodimerization, bead proximity signal; inhibition, % at 2.6 µM; 650,000 tested, 0.91% active; AID 1259374; in the data active = inhibition above about 50%;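 also: 0% = vehicle wells with protein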
GPR151 confirm = human GPR151 activation, confirmation screen; shares compounds with GPR151 activ; 6,700 tested, under 10 active; GPR151 PathHunter beta-arrestin cells, luminescence, 90 min; % of EA-reagent control over plate median; activation, % at 11.2 µM;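 active = mean percent activation across replicates above the confirmation screen cutoff of 4.91%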
GPR119 counter = counter-screen for GPR151 activators: effect on human GPR119. shares compounds with GPR151 activ. GPR119 PathHunter beta-arrestin cells, luminescence, 90 min; 0 = compound-well median, 100 = enzyme-acceptor control. activation, % at 11.2 µM. 6,700 tested, 0.3% active;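 active = mean percent activation in the counterscreen above 29.09%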;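 also: counterscreen on off-target GPR119 to flag nonselective hits from the GPR151 activator screen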
* hit, by the source's call; x = no result given; ! = not confirmed by another sample. Rows were chosen to be rich in hits. Some 3.5% of all compounds tested hit in one or more screens of this group.

SMILES	TEAD-YAP inh	GPR151 activ	FBW7 act	MITF primary	GPR151 confirm	GPR119 counter
O=C(Nc1nnc(SCc2cccc(F)c2)s1)C1CC1	-4	12*	0	11	1	4
CC(=O)N/C(N)=N/c1nc2cc(C)ccc2o1	-41	5.4*!	0	11	0	0
Cn1cnnc1SCC(=O)c1ccccc1Cl	-9	0	0	-13	x	x
CC12CC3CC(C)(C1)CC(CNC(=O)COc1ccccc1)(C3)C2	9	2	0	4	x	x
Cn1c(=O)c(=O)n(C)c2cc(S(=O)(=O)N3CCN(C(=O)c4ccco4)CC3)ccc21	1	15*	0	6	1	-2
O=C(NCc1ccc(F)cc1)c1cnc(N2CCN(c3ccccn3)CC2)c2ccccc12	8	-1	0	1	x	x
CC1=C(C(=O)NCc2ccc3c(c2)OCO3)C2(CCCCC2)OC1=O	10	1	0	25	x	x
N#CCOC(=O)c1cc(-c2ccccc2)nc2ccccc12	8	0	0	0	x	x
COc1ccc(N2C(=O)NC(=O)/C(=C\c3ccc(O)c([N+](=O)[O-])c3)C2=O)cc1	3	5.8*	0	22	-1	-5
Cc1cc(C)c2cc3c(N)c(C(=O)N4CCCC4)sc3nc2c1	-1	1	0	5	x	x
COCCN1C=C(C(=O)OC)C(c2cccc(OC)c2OC(C)C)C(C(=O)OC)=C1	-3	11*	0	12	1	0
COc1ccc(OC)c(N2C(=O)NC(=O)/C(=C/c3cccs3)C2=O)c1	-3	1	0	-2	x	x
O=C(C1CCN(C2CCN(Cc3ccoc3)CC2)CC1)N1CCCC1	2	1	0	-9	x	x
CCC1CN(CCNC(=O)Cn2ncc3ccccc32)Cc2cc(OC)ccc2O1 (stereo not given)	-1	8.2*	1	-1	1	12
CC(=O)NN1C(=O)/C(=C/c2cccc(O)c2)SC1=S	7	6.3*	0	12	0	16
COc1ccc2c(c1)O/C(=C\c1ccc(OC)c(OC)c1)C2=O	2	5.5*	0	6	-1	1
CCC(=O)Nc1ccc(C(=O)Nc2ccc(I)cc2C(=O)O)cc1	-1	-1	0	16	x	x
NC(=O)c1cc2ccccc2cc1Nc1ccnc(Nc2ccc(N3CCOCC3)cc2)c1	83*	6.5*	0	34	0	0
CC(C)(Sc1cc(C(C)(C)C)c(O)c(C(C)(C)C)c1)Sc1cc(C(C)(C)C)c(O)c(C(C)(C)C)c1	-3	11*!	0	2	0	4
CC(C)NC(=O)CCn1c(=O)oc2ccccc21	-8	8.1*	0	-1	0	-6
O=S(=O)(c1ccc(F)cc1)n1nc(C(F)(F)F)c2cnccc21	6	5.3*	0	2	0	2
COC(=O)c1ccccc1C(=O)c1cccc2ccccc12	1	10*	0	-3	0	-4
O=C(Cc1ccc(F)cc1)N1CCC(O)(c2ccccn2)CC1	-5	11*	0	14	1	13
COc1ccc(/C=C2/C(=O)NC(=O)N(c3ccc(C)cc3)C2=O)c(OC)c1	7	1	0	17	x	x
O=C(NCc1cccnc1)c1cccc(Nc2ccc3ncccc3c2)n1	2	5.3*	0	-4	0	1
SMILES	TEAD-YAP inh	GPR151 activ	FBW7 act	MITF primary	GPR151 confirm	GPR119 counter
CCOc1ccc2[nH]c(=O)c(CN(CC3CCCO3)C(C)=O)cc2c1 (stereo not given)	7	0	0	0	x	x
C#CCN1C(=O)S/C(=C/c2ccc(C(=O)OC)cc2)C1=O	2	5.9*	0	-6	0	-5
COc1ccc(C2(NC(=O)c3snnc3C)CCCCC2)cc1	0	20*	0	1	0	-1
CC1(C)CC(=O)C2=C(C1)N(c1ccc(Cl)cc1)C(N)=C(C#N)C2c1ccc2c(c1)OCO2 (stereo not given)	-6	14*	0	-7	0	-3
CC(=O)NCCNC(=O)c1ccc(C)nc1N1CCOCC1	7	0	0	-14	x	x
CCOC(=O)c1c(C)oc2c1cc(NS(=O)(=O)c1ccc(C(C)C)cc1)c1ccccc12	4	0	0	-3	x	x
CCOC(=O)CC(=O)c1cc2ccc(N(CC)CC)cc2oc1=O	-17	5.4*	0	-2	0	12
CC1=C(C(=O)Nc2ccccc2C)C(c2ccccc2)C(C#N)=C(SCC(=O)Nc2cc(C)ccc2C)N1 (stereo not given)	9	12*	0	6	-1	-7
COc1cc(-c2c(NC(=O)c3ccccc3)oc3c(C)cccc3c2=O)cc(OC)c1OC	16	0	0	7	x	x
C[C@H]1CC[C@@]2(OC1)O[C@H]1C[C@H]3[C@@H]4CC[C@@H]5C[C@@H](O)CC[C@]5(C)[C@H]4CC[C@]3(C)[C@H]1[C@@H]2C	9	5.6*!	0	9	1	-8
CCOc1ccc(Nc2nc(C3(C)CC(CC(C)C)C(=O)O3)cs2)cc1 (stereo not given)	7	0	0	7	x	x
COc1cccc(-c2cc(C(=O)Nc3ccc(C#N)cc3)no2)c1	4	0	0	-2	x	x
COc1cc(C)cc(CN2CCN(Cc3ccc4c(c3)OCO4)CC2)c1O	-11	5.3*	0	0	0	7
C=CCOc1ccc(Cl)cc1/C=N/NC(=O)Cc1nnc(N)s1	-6	0	1	15	x	x
O=C(COc1ccc(Br)cc1)Nc1ncc(Cc2ccc(F)cc2)s1	6	6.2*	0	5	0	11
C/C(=N\NC(=O)c1ccc(O)cc1O)c1ccco1	9	1	0	9	x	x
COc1ccc(NS(=O)(=O)c2ccc(N/C=C\C(=O)c3ccccc3)cc2)nn1	9	7.2*	0	0	-1	-11
O=C(Nc1ccc(Br)cc1)c1ccc([N+](=O)[O-])o1	9	1	0	10	x	x
Cc1ccsc1/C=C(/C#N)C(=O)NCc1ccccc1	-11	-1	0	8	x	x
CCOC(=O)Cn1c(C(=O)OCC)cc2oc(C)cc21	-1	-2	0	1	x	x
O=C(NCc1ccc(F)cc1)c1cc(-c2ccccc2Cl)nc2ccccc12	8	17*	0	2	1	16
C=CCOc1ccc(/C=C2\C(=O)NC(=O)N(C)C2=O)cc1Br	4	5.7*	0	14	1	8
CCc1ccccc1NCc1c(CO)cnc(C)c1O	-3	0	0	-1	x	x
O=C(NCc1ccco1)C1CC(c2ccccc2F)=NO1 (stereo not given)	5	1	0	2	x	x
COC(=O)c1c(NC(NC(=O)c2ccco2)C(=O)c2ccccc2)sc2c1CCCC2 (stereo not given)	-9	0	0	17	x	x
Cc1ccc(NC(=O)C(=O)N/N=C/c2ccc([N+](=O)[O-])cc2)cc1C	-18	15*	0	-18	0	14

Screening data (PubChem BioAssay)
